High-throughput results (PubChem BioAssay)
Beta cell apopt – beta cell apoptosis inhibition; protection from apoptosis, % (no concentration beside the values); INS-1E cytokine-induced death, ATP luminescence, 48 h; percent of positive-control rescue, neutral wells zero; 300,000 tested, 0.8% active;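 active means Every replicate reaches about 75%, or at least half do and their mean reaches it too, limit read from the data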;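 further: 0% = cytokine-treated negative control wells and 100% = positive control rescue; higher means more ATP so stronger rescue from cytokine killing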
CSC inhib – cancer stem cell inhibition; cancer stem cell-like cells viability, luminescence; inhibition, % at 7.5 µM; 300,000 tested, 1.1% active; in the data active means inhibition above about 75%; tested in HMLE shEcad cells
Bfl-1 A1 inh – inhibitors of the anti-apoptotic protein A1, read as caspase activation | AID 2462 | MEF A1-2A-BIM cells, Caspase-Glo 3/7 luminescence, 3 h; percent of clofoctol response, vehicle zero | 330,000 tested, 0.066% active | caspase activation, % (test concentration not listed);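 active means over half of replicate activation scores above 10%, or exactly half above 10 with the replicate mean above 10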
Mdm2-MdmX inh – inhibitors of human Mdm2/MdmX interaction; O15151+Q00987; SaOS-2 split-luciferase Mdm2/MdmX complementation, luminescence; inhibition, % at 8 µM; 330,000 tested, 3% active; AID 485346;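 active means inhibition of at least 50% at 8 µM in the primary screen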
aSyn UTR inh – 5' untranslated region of α-synuclein, MLPCN primary screen; inhibition, % (tested at 7.5 µM); 300,000 tested, 0.82% active; alpha-synuclein 5'UTR reporter, inhibitor activity; AID 1813; in the data active means inhibition above about 60%;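 further: H4 neuroglioblastoma cells stably carrying SNCA 5'UTR luciferase fusion; 0% = DMSO wells and 100% = positive control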
Mdm2 MdmX conf – confirmation of human Mdm2/MdmX interaction inhibitors | shares compounds with Mdm2-MdmX inh | Mdm2-MdmX binding, luminescent assay | inhibition, % at 8 µM | 10,000 tested, 55% active | AID 489028; in the data active means inhibition above about 40%
FLuc counter – full-length luciferase inhibition in Mdm2/MdmX counter-screen | shares compounds with Mdm2-MdmX inh | inhibition, % at 8 µM | SaOS-2 full-length luciferase counterscreen, luminescence | AID 504607 | 6,200 tested, 77% active;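 active means mean inhibition at 8 µM reaching about 37%, which flags the compound as non-specific, limit read from the data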;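 further: p53-null SaOS-2 cells with luciferase driven by a doxycycline-inducible promoter; compound on cells about two nights before reading with doxycycline added after day one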
Numbers without * were called inactive. Sampled rows, rich in hits. Any-hit rate of the full collection: about 4.1%.

O=C(Nc1ccc(N2CCOCC2)cc1)c1cnsn1 was read as Mdm2-MdmX inh 70.2*, aSyn UTR inh 106.4*, Mdm2 MdmX conf 67.8* and FLuc counter 32.1.
C=CC[C@@H](CC(=O)N[C@H](CO)Cc1ccccc1)C(=O)NC[C@H](OC(=O)[C@@H](CC=C)Cc1ccc(F)cc1)c1ccccc1 was read as Beta cell apopt -5.6, CSC inhib -6.4, Bfl-1 A1 inh -0.3, Mdm2-MdmX inh 58.8*, Mdm2 MdmX conf 55.2* and FLuc counter 61.6*.
For COc1ccc2c(c1)C1(Nc3ccccc3-c3nc4ccccc4n31)C(=O)N2C (centres undefined) the results were Beta cell apopt 3.2, CSC inhib 11.2, Bfl-1 A1 inh -0.1, Mdm2-MdmX inh 75.5*, Mdm2 MdmX conf 80.5* and FLuc counter 45.6*.
Screening CCOc1ccccc1C(=O)N(Cc1ccc(C)o1)C1CCS(=O)(=O)C1 (centres undefined) returned Beta cell apopt 0.2, CSC inhib 2.6, Bfl-1 A1 inh 0.3, Mdm2-MdmX inh -3.7 and aSyn UTR inh -2.6.
`CCc1cccc(C)c1NC(=O)c1cc(=O)[nH]c2ccc(S(=O)(=O)N3CCOCC3)cc12` gave Beta cell apopt 0.9, Bfl-1 A1 inh 0.0 and Mdm2-MdmX inh 14.3.
`COc1ccc(CCNc2c3ccccc3nc3ccccc23)cc1OC` gave Beta cell apopt 76.8*, CSC inhib 12.6, Bfl-1 A1 inh 0.5, Mdm2-MdmX inh 50.5*, aSyn UTR inh -10.4 and Mdm2 MdmX conf 26.4.
`COC(=O)c1ccccc1S(=O)(=O)NNC(=O)Nc1ccccc1` gave Beta cell apopt -2.8, CSC inhib -8.7, Bfl-1 A1 inh -0.5, Mdm2-MdmX inh 68.9*, aSyn UTR inh 34.2, Mdm2 MdmX conf 49.5* and FLuc counter 74.7*.
Screening COc1ccc(/C=N/N=C2/NC(=O)C(c3ccccc3)(c3ccccc3)S2)cc1 returned Beta cell apopt 4.9, CSC inhib 15.3, Bfl-1 A1 inh 0.1, Mdm2-MdmX inh 61.4*, aSyn UTR inh -10.2 and Mdm2 MdmX conf 19.9.
CC1CCN(C(=O)c2[nH]cnc2C(=O)Nc2ccon2)CC1 was read as Beta cell apopt 2.3, CSC inhib 20.9, Bfl-1 A1 inh -0.2 and Mdm2-MdmX inh -13.2.
Screening O=C(O)C1CC=CCC1C(=O)Nc1ccc2c(c1)CCC2 (centres undefined) returned CSC inhib -7.4, Bfl-1 A1 inh -0.9, Mdm2-MdmX inh 10.5 and aSyn UTR inh -37.2.
For CCC(C)NC(=O)c1ccc(N2CC3CC(C2)c2cccc(=O)n2C3)c(NC(=O)c2ccc(Br)o2)c1 (centres undefined) the results were Beta cell apopt -9.3, CSC inhib -11.1, Bfl-1 A1 inh -0.3, Mdm2-MdmX inh 12.8 and aSyn UTR inh 14.2.
CC(=O)N(C(C)=O)n1c(C)nc2sc3c(c2c1=O)CCCC3 was read as Beta cell apopt -9.2, CSC inhib -11.4, Bfl-1 A1 inh 0.6, Mdm2-MdmX inh 72.5*, aSyn UTR inh inconclusive, Mdm2 MdmX conf 79.5* and FLuc counter 45.5*.
O=C(O)CC(NC(=O)CC(c1ccccc1)c1ccccc1)c1cccc([N+](=O)[O-])c1 (centres undefined) was read as Beta cell apopt -3.7, CSC inhib 0.3, Bfl-1 A1 inh 0.7, Mdm2-MdmX inh -3.0 and aSyn UTR inh 2.0.
Screening CCOc1ccccc1CNc1ncnc2ccc(-c3c(C)noc3C)cc12 returned Beta cell apopt 34.5, CSC inhib 112.2*, Bfl-1 A1 inh 0.8, Mdm2-MdmX inh 79.4*, Mdm2 MdmX conf 54.0* and FLuc counter 43.0*.
Screening Nc1nonc1C(=O)NCCNCc1cc(Br)ccc1OCc1ccccc1F returned Beta cell apopt 66.4, CSC inhib 3.7, Bfl-1 A1 inh -0.7, Mdm2-MdmX inh 21.0 and aSyn UTR inh -17.8.
`COc1cc(/C=C/C(=O)c2cccc([N+](=O)[O-])c2)cc(OC)c1OC` gave Beta cell apopt 0.0, CSC inhib 8.9, Bfl-1 A1 inh -0.9, Mdm2-MdmX inh 52.2*, aSyn UTR inh -61.5 and Mdm2 MdmX conf 22.4.
`COC(=O)c1cc(S(=O)(=O)N(Cc2ccccc2)C(C)(C)C)c[nH]1` gave Beta cell apopt 3.3, CSC inhib 12.9, Bfl-1 A1 inh 2.2, Mdm2-MdmX inh 33.0 and aSyn UTR inh -41.7.
